# Experimental data as given in PubChem BioAssay AID463195 (Sanford-Burnham Center for Chemical Genomics, 2010).
# Among all 330,000 compounds or so, about 4,600 (1.4%) were called active.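 Rule for the calls: active = inhibition of 40% or more at the single tested concentration; inactive = the rest.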 Many of the other results were omitted from the sample, so actives are more common in it than they were.
# Experiment: growth inhibitors of isogenic TIM10 control yeast, primary screen, counter-screen for tim10-1 yeast inhibitor project, luminescence, uHTS (AID 463195);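 note: wild-type TIM10 isogenic control strain grown at permissive 25 °C; 0% = DMSO yeast wells and 100% = minimal medium wells without yeast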
# Conditions: S. cerevisiae TIM10 strain growth, BacTiter-Glo luminescence, 24 h; at 10 µM; hits give high values
row,SMILES,inhibition
1,COc1ccc(CNC(=O)c2ccc3oc(C(C)C)nc3c2)cc1,2.31% (inactive)
2,Cc1cc(C)n(CC(O)CN(c2ccccc2)S(=O)(=O)c2ccc3ccccc3c2)n1 (stereo not drawn),48% (active)
3,CCOc1ccc(/C=N/NC(N)=S)cc1,-25.2% (inactive)
4,CS(=O)(=O)N1CCN(CC(=O)NC2CCCC2)CC1,1.42% (inactive)
5,COc1ccc(CNC(=O)/C(C#N)=C/c2cccc(OC)c2OC)cc1,70.4% (active)
6,COc1ccc([N+](=O)[O-])cc1-c1nc2ccccc2nc1-c1ccccc1,12.2% (inactive)
7,CCOC(=O)CNC(=O)CSc1ncccc1-c1nc2ccccc2[nH]1,97.9% (active)
8,Cc1ccc(C(=O)/C=C/c2c(C)nn(-c3ccccc3)c2Cl)cc1,29.3% (inactive)
9,COc1ccc2c(c1)cc1n2CCN=C1NN,76.6% (active)
10,CCCCn1nc(C(=O)Nc2ccc(S(=O)(=O)Nc3ncccn3)cc2)c2ccccc2c1=O,6.41% (inactive)
11,O=C(NC(Nc1nc2ccc([N+](=O)[O-])cc2s1)(C(F)(F)F)C(F)(F)F)c1ccccc1,76.9% (active)
12,Cc1cc(C)nc(SCc2ccccc2C#N)n1,14.7% (inactive)
13,CCOC(=O)c1ccc(N2C(=O)CC(N3CCN(C(=O)c4ccccc4)CC3)C2=O)cc1 (stereo not drawn),1.01% (inactive)
14,CC(OC(=O)c1ccc2ccccc2n1)C(=O)c1ccccc1 (stereo not drawn),3.19% (inactive)
15,Cc1ccc(C(=O)Nc2ccc(C)c(S(=O)(=O)N(C)C)c2)s1,10.9% (inactive)
16,Cn1cnc([N+](=O)[O-])c1Sc1ccccc1,21.8% (inactive)
17,O=C(Nc1ccccc1)/C(=C\c1ccco1)NC(=O)c1ccco1,-2.56% (inactive)
18,O=C(CCCN1C(=O)CCC1=O)Nc1ccc(Cl)c(C(F)(F)F)c1,-0.757% (inactive)
19,CCn1c(=O)c2ccccc2n(CC(=O)N2CCCc3ccccc32)c1=O,-2.71% (inactive)
20,COc1ccccc1CNS(=O)(=O)c1cc(C(=O)NCc2ccccn2)c(Cl)cc1Cl,3.96% (inactive)
21,Cc1ccc(-c2cn3cc(C)ccc3n2)cc1,65% (active)
22,O=C(NCc1cccnc1)c1cn(-c2ccccc2)nc1-c1cccs1,2.96% (inactive)
23,CCC(C)N(C(=O)Cn1nc(C)c([N+](=O)[O-])c1C)C1CCS(=O)(=O)C1 (stereo not drawn),2.63% (inactive)
24,Cn1nccc1/C=N\NC(=O)c1ccc(Cl)cc1,-2.29% (inactive)
25,COc1cccc(N2CC(NS(=O)(=O)c3ccc(Cl)cc3)CC2=O)c1 (stereo not drawn),-3.31% (inactive)

row,SMILES,inhibition
1,CC(=O)c1c(OCC(=O)N(C)C2CCCCC2)ccc2c(C)cc(=O)oc12,5.61% (inactive)
2,Cc1cccc(N(CC(O)CN(C)C)S(=O)(=O)c2ccccc2)c1 (stereo not drawn),0.713% (inactive)
3,O=[N+]([O-])c1cc(C(F)(F)F)ccc1NCCc1ccncc1,6.18% (inactive)
4,CCC(C)(C)NC(=O)CN(Cc1cccs1)C(=O)CNS(=O)(=O)c1ccc(F)cc1,3.15% (inactive)
5,Cc1cccc(C(=O)NCC(=O)OCC(=O)N(C)CC(=O)Nc2ccccc2Cl)c1,-5.14% (inactive)
6,COc1ccc2c(c1)O/C(=C\c1ccccc1O)C2=O,23.8% (inactive)
7,O=C(NCc1ccco1)c1cc2sccc2n1Cc1ccc(F)cc1,46.4% (active)
8,O=S(=O)(c1ccccc1)N(Cc1cccc(F)c1)c1ccccc1,3.1% (inactive)
9,OC(c1ccccc1)C(CN1CCOCC1)c1ccccc1 (stereo not drawn),3.43% (inactive)
10,CCc1ccc(CN2C(=O)c3ccccc3C2C(=O)NCC2CCCO2)cc1 (stereo not drawn),-1.35% (inactive)
11,Cc1cc(C)nc(S/C=C/C(=O)c2ccccc2)n1,49% (active)
12,Cc1cc(/C=C(/C#N)C(=O)Nc2ccc(Cl)cc2)c(C)n1-c1cccnc1,-8.09% (inactive)
13,Fc1cccc(Cl)c1CSc1ccc(-c2ccco2)nn1,46.6% (active)
14,N#Cc1ccccc1NC(=O)COc1c(Br)cc(Br)c2cccnc12,13.8% (inactive)
15,O=S(=O)(NN=C1CCCCCCC1)c1ccc(Br)cc1,17.3% (inactive)
16,COc1ccc(Nc2oc(-c3ccccc3Cl)nc2C#N)cc1,13.8% (inactive)
17,COc1ccc(-n2cnc3cc(NCc4ccco4)ccc32)cc1,35.3% (inactive)
18,c1ccc2c(NCC3CCCO3)nc(-c3ccncc3)nc2c1 (stereo not drawn),19.5% (inactive)
19,CCCCN(C(=O)/C=C/c1ccco1)c1c(N)n(CC(C)C)c(=O)[nH]c1=O,-1.39% (inactive)
20,COC(=O)c1sccc1NS(=O)(=O)c1ccc(F)cc1F,48.3% (active)
21,CC1=NNC(=O)C1Cc1c(Cl)cccc1Cl (stereo not drawn),13.4% (inactive)
22,CCc1ccccc1NC(=O)CSc1nnc([C@@H](NC(=O)OC(C)(C)C)C(C)C)o1,12.6% (inactive)
23,CSc1nc2nc(-c3cccc(C(F)(F)F)c3)ccn2n1,-28% (inactive)
24,O=C1OCCN1C(=O)[C@H]1[C@H](c2ccc(F)cc2)C(c2ccccc2)=NN1c1ccc(Br)cc1,16.8% (inactive)
25,Cc1ccc(C2=N/C(=C\c3ccc(OS(=O)(=O)c4ccc(C)cc4)cc3)C(=O)O2)cc1,-5.54% (inactive)

row,SMILES,inhibition
1,CC1(C)CCSC(/C=C/c2ccccc2)=N1,59.5% (active)
2,Nc1nonc1-n1nnc(C(=O)N/N=C/c2c[nH]c3ccccc23)c1-c1ccccc1,12.9% (inactive)
3,COc1ccccc1C(=O)Nc1nc2nc(-c3ccccc3)cc(=O)n2[nH]1,-9.51% (inactive)
4,Clc1nc(NC2CCCC2)nc(N2CCOCC2)n1,11.4% (inactive)
5,O=C(Nc1cccc(Cl)c1)OCc1ccccn1,47.9% (active)
6,Cc1cc(C)cc(NS(=O)(=O)Cc2ccccc2)c1,-1.77% (inactive)
7,O=c1oc2ccccc2c(NC2CCCCC2)c1NS(=O)(=O)c1ccc(Cl)cc1,21.4% (inactive)
8,O=C(NC1(C(F)(F)F)NC(=O)N(C2CCCCC2)C1=O)c1ccco1 (stereo not drawn),-5.03% (inactive)
9,CC(=O)Cc1nsc(NC(=O)c2ccc(Cl)cc2Cl)n1,45.2% (active)
10,COc1cc(SC)ccc1C(=O)NNC(=O)C1COc2ccccc2O1 (stereo not drawn),-2.79% (inactive)
11,CCOC(=O)C1=C(C)NC(=O)N(C(C)=O)C1c1ccc(Cl)cc1 (stereo not drawn),29.2% (inactive)
12,CCCc1[nH]nc2c1C(c1ccc(OC(=O)c3ccco3)cc1)C(C#N)=C(N)O2 (stereo not drawn),3.44% (inactive)
13,O=C(Nc1nc(-c2ccco2)c(-c2ccco2)s1)c1ccco1,40.3% (active)
14,CCOc1ccc(S(=O)(=O)NCCC(=O)N2CCCCCCC2)cc1,-3.91% (inactive)
15,O=C(Nc1cccc(CCc2ccccn2)c1)c1ccc(Cl)cc1,1.78% (inactive)
16,O=C(N/N=C/c1ccc(O)c(O)c1)C1c2ccccc2Oc2ccccc21,-9.32% (inactive)
17,O=C(COc1ccccc1Cl)Nc1ccccc1C(=O)NC1CC1,4.12% (inactive)
18,CC1CCCC(C)N1C(=O)CN1CCN(c2nc(-c3ccc(F)cc3)cs2)CC1 (stereo not drawn),44.9% (active)
19,Cc1ccc2[nH]c3c(=O)n(CC(=O)NCCc4ccc(Cl)cc4)ncc3c2c1,-0.819% (inactive)
20,CC(C)CC(=O)NC(=S)Nc1cc(C(=O)O)ccc1Cl,-4.57% (inactive)
21,CCOC(=O)N/N=C/c1cn(Cc2ccccc2Cl)c2ccccc12,22% (inactive)
22,C/C(Cc1ccccc1)=N\NC(=O)CNC(=O)c1ccccc1Cl,-5.47% (inactive)
23,COc1cc(/C=N/NC(=O)c2ccccc2)ccc1OS(=O)(=O)c1ccccc1,43.1% (active)
24,COc1ccc(NC(=O)/C(C#N)=C\c2cc(OC)c(OCc3ccc(C(=O)O)cc3)cc2Br)cc1,26.4% (inactive)
25,COc1ccc(N2CCN(C(=O)CCSCc3ccccc3F)CC2)cc1,27.5% (inactive)

row,SMILES,inhibition
1,Cc1ccnc(SCC(=O)Nc2cccc(S(=O)(=O)N3CCOCC3)c2)n1,-2.35% (inactive)
2,Cn1c2ccccc2c2c(C(=O)N3CCN(c4ccc(F)cc4)CC3)cn(C3CCCC3)c(=O)c21,37.3% (inactive)
3,O=C(CN1CCC(O)(c2ccccc2)CC1)Nc1ccc2c(c1)OCCO2,-4.11% (inactive)
4,CCCS(=O)(=O)N1CCN=C1SCc1cccc(F)c1,-11.5% (inactive)
5,Cc1ccc(N2C(=O)C3C4C=CC(CC4)C3C2=O)cc1Cl (stereo not drawn),96.9% (active)
6,CCO[C@@H]1OC(C(N)=O)=C[C@H](c2ccc(Br)cc2)[C@H]1CCCO,-4.73% (inactive)
7,CCOC(=O)c1cnn(Cc2ccccc2Cl)c1N,1.13% (inactive)
8,CCn1c(=O)c([N+](=O)[O-])c(NCc2ccc3c(c2)OCO3)c2ccccc21,15.2% (inactive)
9,CC(=O)NCc1ccc(S(=O)(=O)NC2CCN(Cc3ccccc3)CC2)cc1,0.58% (inactive)
10,COc1ccc(C(CNC(=O)COc2ccccc2OC)N2CCCCC2)cc1 (stereo not drawn),0.651% (inactive)
11,O=C(CSc1ccc(-c2ccc(Br)cc2)nn1)NCC1CCCO1 (stereo not drawn),15.2% (inactive)
12,Cc1cc(Cl)ccc1OCc1nc(-c2ccncc2)no1,-5.93% (inactive)
13,Cc1ccc(SCCC(=O)Nc2cc(C)on2)cc1,4.66% (inactive)
14,Cc1ccc(SCC(=O)NNC(=O)c2ccc(S(C)(=O)=O)cc2)cc1,2.08% (inactive)
15,Cc1cc(N=Nc2ccc3ccccc3c2)ccc1O,74.2% (active)
16,Cc1cc(C)c(S(=O)(=O)c2ccccc2)c(OC(=O)c2c(F)cccc2Cl)n1,59.8% (active)
17,CCOC(=O)C(CCOc1cccc(CC)c1)C(=O)OCC,9.43% (inactive)
18,COc1ccc(N2C(=O)CC(SC(C)C)C2=O)cc1 (stereo not drawn),5.36% (inactive)
19,COc1nc(Oc2ccc(=O)n(C)n2)nc(N(C)C)n1,-5.67% (inactive)
20,COc1cccc2cc(/C(C)=N/NC(=O)c3ccco3)oc12,7.37% (inactive)
21,CCCCN(CCCC)CC(O)Cn1c2ccccc2c(=O)c2ccccc21 (stereo not drawn),-7.98% (inactive)
22,NC(=S)N/N=C/c1coc2cc(Cl)ccc2c1=O,42.4% (active)
23,Cc1cc(C)cc(NC(=O)Cn2cnc3c(nnn3Cc3ccc(F)cc3)c2=O)c1,-9.34% (inactive)
